Reference: PubChem BioAssay
Records with an inconclusive call do not appear. Calls of active or inactive are those of the source. Rule as the data show it, unless noted: active = inhibition above about 80%; inactive = the rest. Numbered stars: 1 amine (or outer) side, 2 acyl side, 3 side chain; on linkers, the order of the positions; unused ones are H or OH. Bridge positions count the residues as written; N and C are the ends. Square brackets hold non-standard residues; d marks the D form. Peptide text beside a SMILES is read from it. I, II: the chains in the order shown. Actinocin(9to1) = Cc1c2oc3c(C)ccc(C(=O)[*:1])c3nc-2c(C(=O)[*:2])c(N)c1=O; NMeV = CN[CH](C(=O)O)C(C)C; Sar = CNCC(=O)O

Key:
[1] = growth inhibition of DIPG glioma cells, dose response, cell-based, SU-DIPG-XVII, MIPE5.0, CellTiter-Glo, qHTS (AID 1347060; cut-off not given, nearly all actives have AC50 up to about 26 µM;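 as to AC50: cells exposed to compound for 48 hours before viability readout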); conditions: SU-DIPG-XVII viability, CellTiter-Glo ATP luminescence
[2] = viability loss in pontine glioma line – cell-based, SU-DIPG-XXV, MIPE5.0, CellTiter-Glo, qHTS, dose response (AID 1347065; cut-off not given, nearly all actives have AC50 up to about 26 µM;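 also: cells exposed to compound for 48 hours before ATP readout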); conditions: CellTiter-Glo ATP luminescence
[3] = JHH-DIPG-1 glioma cell viability, MIPE5.0 library, CellTiter-Glo luminescence, qHTS (AID 1347067; cut-off not given, nearly all actives have AC50 up to about 26 µM;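 also: cells exposed to compound for 48 hours before readout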); conditions: JHH-DIPG-1 glioma viability, CellTiter-Glo ATP luminescence
[4] = SU-DIPG-XXV glioma cell viability, MIPE5.0 library, qHTS (AID 1347068; cut-off not given, nearly all actives have IC50 up to about 30 µM;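 as to IC50: cells exposed to compound for 48 hours before viability readout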)
[5] = LFS_MB_P medulloblastoma growth inhibition, cell-based, chromothripsis tumors, cisplatin or BGB combos (AID 1671449); conditions: LFS_MB_P medulloblastoma cells;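 also: cells exposed for 96 hours; 0% = vehicle DMSO and 100% = killing by high DMSO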
[6] = HDN33 neuroblastoma growth inhibition, cell-based, chromothripsis tumors, cisplatin or BGB combos (AID 1671450); conditions: HDN33 neuroblastoma cells, stronger effect = higher value;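 also: cells exposed to compound for four days; 0% = vehicle DMSO and 100% = cell killing by high DMSO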
[7] = ICB984 medulloblastoma cell growth inhibition, synergistic combos for chromothripsis tumors, cisplatin or BGB combos (AID 1671451; call rule not given here;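 also: cells exposed for 96 hours before readout; 0% = vehicle DMSO and 100% = killing by high DMSO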); conditions: ICB984 medulloblastoma cells, drug combinations, stronger effect = higher value
[8] = LFS_MB_1R medulloblastoma cell growth inhibition, synergistic combos for chromothripsis tumors, cisplatin or BGB combos (AID 1671452); conditions: LFS_MB_1R medulloblastoma cells, stronger effect = higher value;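 also: cells exposed for 96 hours before readout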
[9] = HTB85 osteosarcoma cell growth inhibition, synergistic combos for chromothripsis tumors, BGB or cisplatin IC20 combos (AID 1671453); conditions: HTB85 osteosarcoma cells, drug combinations, stronger effect = higher value;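 also: cells exposed for 96 hours before readout; 0% = vehicle DMSO and 100% = high DMSO killing control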
[10] = CRL2098 osteosarcoma cell growth inhibition, synergistic combos for chromothripsis tumors, BGB or cisplatin IC20 combos (AID 1671454); conditions: CRL2098 osteosarcoma cells, drug combinations, stronger effect = higher value;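 also: cells exposed for 96 h before readout; 0% = vehicle DMSO and 100% = killing by high DMSO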
[11] = HD-MB03 medulloblastoma cell growth inhibition, synergistic combos for chromothripsis tumors, BGB or cisplatin IC20 combos (AID 1671455; in the data active = inhibition above about 83%;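 also: 0% = vehicle DMSO and 100% = high DMSO as cytotoxic control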); conditions: HD-MB03 medulloblastoma cells, stronger effect = higher value
[12] = UWB1.289 ovarian carcinoma cell growth inhibition, synergistic combos for chromothripsis tumors, BGB or cisplatin combos (AID 1671456); conditions: UWB1.289 ovarian carcinoma cells, stronger effect = higher value;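 also: cells exposed to compound for four days; 0% = vehicle DMSO and 100% = killing by high DMSO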
[13] = LFS_MB_2R medulloblastoma cell growth inhibition, synergistic combos for chromothripsis tumors, cisplatin combos (AID 1671457); conditions: LFS_MB_2R medulloblastoma cells, stronger effect = higher value;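 also: cells exposed to compound for four days before readout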
[14] = MDA-MB-436 breast carcinoma cell growth inhibition, synergistic combos for chromothripsis tumors, BGB or cisplatin combos (AID 1671458; call rule not given here;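 also: cells exposed for 96 hours; 0% = vehicle DMSO and 100% = killing by high DMSO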); conditions: MDA-MB-436 breast carcinoma growth inhibition, drug combinations, stronger effect = higher value
[15] = UWB1.289_BRCA1 ovarian cancer growth, cell-based, BGB or cisplatin combinations (AID 1671459); conditions: UWB1.289 BRCA1 ovarian carcinoma, drug combinations, stronger effect = higher value
[16] = human astrocyte viability loss, single and combined drugs, cytotoxicity control for chromothriptic childhood tumor combination screen, cell-based, BGB or cisplatin IC20 combos (AID 1671460); conditions: Human astrocytes, drug combinations, stronger effect = higher value;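 also: cells exposed to compounds for 96 hours before viability readout; 0% = vehicle and 100% = killing control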
[17] = growth inhibition of BT084 medulloblastoma cells, cell-based, ICGC_MB145, cisplatin and BGB IC40 combos (AID 1671461); conditions: drug combinations, stronger effect = higher value;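 also: cells exposed to drugs for 96 hours; 0% = vehicle DMSO and 100% = high DMSO full killing control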
[18] = growth inhibition of RCMB18 medulloblastoma cells, cell-based, cisplatin and BGB IC40 combos (AID 1671462); conditions: stronger effect = higher value;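 also: cells exposed to compound for four days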
[19] = growth inhibition of CRL1545 osteosarcoma cells, cell-based, cisplatin and BGB IC20 combos (AID 1671464); conditions: stronger effect = higher value;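 also: cells exposed to compound for 96 hours before readout; 0% = vehicle DMSO and 100% = high DMSO killing control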
[20] = measured here: combination with BGB IC40, at 0.05 µM
[21] = measured here: with BGB IC20 combination, at 0.5 µM
[22] = measured here: with cisplatin IC20 combination, at 0.5 µM
[23] = measured here: combination with cisplatin, at 0.5 µM
[24] = measured here: combination with cisplatin, at 5 µM

CCCc1nc(C(C)(C)O)c(C(=O)O)n1Cc1ccc(-c2ccccc2-c2nn[nH]n2)cc1
outcome [1]: inactive
outcome [2]: inactive
outcome [3]: inactive
outcome [4]: inactive

Cc1c2oc3c(C)ccc(C(=O)NC4C(=O)NC(C(C)C)C(=O)N5CCCC5C(=O)N(C)CC(=O)N(C)C(C(C)C)C(=O)OC4C)c3nc-2c(C(=O)NC2C(=O)NC(C(C)C)C(=O)N3CCCC3C(=O)N(C)CC(=O)N(C)C(C(C)C)C(=O)OC2C)c(N)c1=O (stereo not drawn) (I: TVP[Sar][NMeV] / II: TVP[Sar][NMeV]; ester I:1-I:C, II:1-II:C; linker I:N-II:N via Actinocin(9to1); configuration not given here)
AC50 [1]: 0.00407 µM (active)
AC50 [2]: 0.0182 µM (active)
AC50 [3]: 0.00645 µM (active)
IC50 [4]: 0.0723 µM (active)

CO[C@H]1/C=C/O[C@@]2(C)Oc3c(C)c(O)c4c(O)c(c(C=NN5CCN(C)CC5)c(O)c4c3C2=O)NC(=O)/C(C)=C\C=C\[C@H](C)[C@H](O)[C@@H](C)[C@@H](O)[C@@H](C)[C@H](OC(C)=O)[C@@H]1C
inhibition ([5]; at 0.5 µM, stronger effect = higher value): -11% (inactive)
inhibition ([5]; measured here: combination with BGB IC20, at 0.005 µM): -12.4%
inhibition ([5]; measured here: combination with BGB IC40, at 0.005 µM): -11.3%
inhibition [5, 20]: 7.63%
inhibition ([5]; measured here: combination with cisplatin, at 0.5 µM, stronger effect = higher value): -13.1%
inhibition ([5]; measured here: combination with cisplatin, at 5 µM, stronger effect = higher value): 25%
inhibition ([6]; BGB combo, at 5 µM): 2%
inhibition ([6]; at 0.5 µM): 2.94% (inactive)
inhibition ([6]; cisplatin combo, at 5 µM): -6.32%
inhibition [6, 21]: 7.7%
inhibition [6, 22]: 10.2%
inhibition ([6]; single agent, at 5 µM): 0.074%
inhibition ([7]; BGB IC20 combo, at 0.005 µM): 6.74%
inhibition ([7]; BGB IC40 combo, at 0.005 µM): -7.18%
inhibition ([7]; BGB IC40 combo, at 0.05 µM): 33.5%
inhibition ([7]; at 0.5 µM): -10.8% (inactive)
inhibition ([7]; cisplatin combo, at 0.05 µM): 33.5%
inhibition ([7]; cisplatin combo, at 0.5 µM): -9.79%
inhibition ([7]; cisplatin combo, at 5 µM): -23.1%
inhibition ([7]; measured here: 5 uM single agent, at 5 µM): -0.291%
inhibition ([8]; at 0.5 µM): -13.7% (inactive)
inhibition [8, 20]: -25.4%
inhibition [8, 23]: 34.7%
inhibition [8, 24]: 6.61%
inhibition ([9]; at 0.5 µM): -9.22% (inactive)
inhibition ([9]; measured here: with BGB IC20, at 0.5 µM): -34.1%
inhibition ([9]; measured here: with BGB IC20, at 5 µM): 19.8%
inhibition ([9]; measured here: with cisplatin IC20, at 0.5 µM): -3.74%
inhibition ([9]; measured here: with cisplatin IC20, at 5 µM): 32.8%
inhibition ([9]; single agent, at 5 µM): 32.5%
inhibition ([10]; at 0.5 µM): -28.2% (inactive)
inhibition ([10]; measured here: combination with BGB at IC20, at 0.5 µM): -20.5%
inhibition ([10]; measured here: combination with cisplatin at IC20, at 0.5 µM): -57.4%
inhibition ([11]; at 0.5 µM): -2.23% (inactive)
inhibition ([11]; measured here: combo with BGB at IC20, at 0.5 µM): -1.06%
inhibition ([11]; measured here: combo with cisplatin at IC20, at 0.5 µM): -3.79%
inhibition ([12]; at 0.5 µM): 6.08% (inactive)
inhibition ([12]; measured here: inhibition with BGB combination, at 0.05 µM): 0.522%
inhibition ([12]; measured here: inhibition with cisplatin combination, at 0.05 µM): -2.06%
inhibition ([13]; at 0.5 µM): -16.1% (inactive)
inhibition [13, 23]: -10.3%
inhibition [13, 24]: 19.4%
inhibition ([14]; at 0.5 µM): -11.2% (inactive)
inhibition ([14]; measured here: BGB combination, at 0.5 µM): -8.37%
inhibition ([14]; measured here: BGB combination, at 5 µM): 1.85%
inhibition ([14]; measured here: cisplatin combination, at 0.5 µM): -22.5%
inhibition ([14]; measured here: cisplatin combination, at 5 µM): 4.56%
inhibition ([15]; BGB combination, concentration series, at 5 µM): 33.9%
inhibition ([15]; at 0.5 µM): 4.15% (inactive)
inhibition ([15]; cisplatin combination, concentration series, at 5 µM): 22%
inhibition ([16]; at 0.5 µM): -6.54% (inactive)
inhibition ([16]; measured here: combo with BGB IC20, at 0.5 µM): -11%
inhibition ([16]; measured here: combo with cisplatin IC20, at 0.5 µM): -7.29%
inhibition ([17]; at 0.5 µM): -5.85% (inactive)
inhibition ([17]; cisplatin combination, at 0.5 µM): -3.4%
inhibition ([17]; cisplatin combination, at 5 µM): -36.2%
inhibition ([17]; measured here: BGB IC40 combination 0.05 uM, at 0.05 µM): -6.21%
inhibition ([17]; single agent, at 5 µM): -1.11%
inhibition ([18]; at 0.5 µM): -18.2% (inactive)
inhibition ([18]; cisplatin combo, at 5 µM): 4.58%
inhibition ([18]; measured here: BGB IC40 combination, at 0.05 µM): -7.26%
inhibition [18, 23]: -16%
inhibition ([18]; single agent, at 5 µM): -21.9%
inhibition ([19]; at 0.5 µM): -32.1% (inactive)
inhibition [19, 21]: -8.55%
inhibition [19, 22]: -44%
inhibition ([19]; single agent, at 0.05 µM): 6.37%
inhibition ([19]; single agent, at 5 µM): 27.5%

C=C1/C(=C\C=C2/CCC[C@]3(C)[C@@H]([C@H](C)CCCC(C)(C)O)CC[C@@H]23)C[C@@H](O)C[C@@H]1O
outcome [1]: inactive
outcome [2]: inactive
IC50 [4]: 23.5 µM (active)

CCC(=O)NS(=O)(=O)c1ccc(-c2c(-c3ccccc3)noc2C)cc1
outcome [1]: inactive
outcome [2]: inactive
outcome [3]: inactive
outcome [4]: inactive
